# This is a sample that favours compounds with a hit; in the whole collection about 3.5% have one here.
# FBW7 act: human FBW7 E3 ligase activation, primary screen. Q969H0. normalized activity (activation), % at 26.1 µM. AID 1259310. AlphaScreen FBW7–phospho-cyclin E peptide binding, activator screen. actives 0.13% (n = 650,000); in the data active = normalized activity above about 1.9%;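 also: purified mutant Fbw7 with reduced substrate affinity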
# Target sequence (Q969H0 whole entry, looked up): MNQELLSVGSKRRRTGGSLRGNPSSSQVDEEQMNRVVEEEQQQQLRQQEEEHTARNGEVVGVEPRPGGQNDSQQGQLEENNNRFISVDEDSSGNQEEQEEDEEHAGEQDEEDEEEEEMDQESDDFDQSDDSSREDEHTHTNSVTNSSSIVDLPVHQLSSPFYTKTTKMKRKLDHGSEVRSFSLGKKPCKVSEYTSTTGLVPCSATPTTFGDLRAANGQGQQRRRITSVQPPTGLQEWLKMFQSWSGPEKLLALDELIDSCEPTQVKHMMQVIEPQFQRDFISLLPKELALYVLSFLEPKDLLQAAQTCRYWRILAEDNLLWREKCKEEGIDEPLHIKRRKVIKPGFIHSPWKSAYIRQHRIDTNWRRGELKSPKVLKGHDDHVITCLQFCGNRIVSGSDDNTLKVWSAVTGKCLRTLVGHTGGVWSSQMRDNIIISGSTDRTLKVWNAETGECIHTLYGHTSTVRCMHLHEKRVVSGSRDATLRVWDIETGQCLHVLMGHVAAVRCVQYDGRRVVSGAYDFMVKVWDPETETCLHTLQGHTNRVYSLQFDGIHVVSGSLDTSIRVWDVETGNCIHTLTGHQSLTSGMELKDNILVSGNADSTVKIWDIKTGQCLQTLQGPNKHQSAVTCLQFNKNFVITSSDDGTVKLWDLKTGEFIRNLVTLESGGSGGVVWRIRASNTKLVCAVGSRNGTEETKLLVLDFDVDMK
# MITF inh: inhibitors of human MITF; O75030; AlphaScreen MITF homodimerization, bead proximity signal; inhibition, % at 2.6 µM; actives 0.91% (n = 650,000); AID 1259374; in the data active = inhibition above about 50%;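 also: 0% = vehicle wells with protein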
# GPR151 activ: human GPR151 activation | Q8TDV0 | PathHunter beta-arrestin GPR151 cells, luminescence | activation, % at 11.2 µM | actives 1% (n = 650,000); in the data active = activation above about 4.9%;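 also: 0% = median of compound wells and 100% = cells with positive control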
# TEAD-YAP inh: TEAD-YAP interaction inhibition | HEK-TIYL cells, TEAD-Gal4/YAP UAS-luciferase luminescence | inhibition, % at 9.12 µM | actives 1.4% (n = 640,000); in the data active = inhibition above about 32%;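 also: 0% = median of test compound wells and 100% = reference inhibitor wells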
# The depositor's hits bear a star.
SMILES,FBW7 act,MITF inh,GPR151 activ,TEAD-YAP inh
Oc1cccc(-c2cnn3c(NCc4ccccn4)ccnc23)c1,-1,14,-1,56*
CN(C(=O)c1cccc2ncccc12)c1nc2c(s1)CCc1occc1-2,7.5*,12,0,-7
NC(=O)c1cccc(N=Cc2cc([N+](=O)[O-])ccc2Cl)c1,0,12,0,0
CCn1nc(C)c(CNC(=O)c2ccc(OC3CCN(Cc4ccccn4)CC3)cc2)c1C,0,9,0,52*
CCC(C)NC(=O)C1C2C=CC3(CN(Cc4cccs4)C(=O)C13)O2 (centres undefined),0,-9,-1,-9
Cc1cc[n+](C2=Nc3ccccc3NC2=C(C#N)C#N)cc1,0,9,-1,9
Cc1ccsc1C(=O)OCC(=O)c1cc(C)n(C)c1C,0,3,-6,66*
Cc1ccc(OCCOCCOc2ccc(/C=N/n3cnnc3)cc2)cc1,0,-14,0,1
COC(=O)c1ccc(C)c(NS(=O)(=O)c2ccc(Br)cc2)c1,0,-12,-1,45*
O=C(COc1cccc(N2C(=O)C3C4C=CC(C5CC45)C3C2=O)c1)c1ccc(Cl)cc1 (centres undefined),0,-1,1,39*
COc1ccc(CCNC(=O)CCn2c(SCc3c(F)cccc3Cl)nc3ccccc3c2=O)cc1OC,0,-2,1,-8
O=C(NCc1nnc2n1CCN(Cc1ccsc1)CC2)c1ccccn1,0,4,3,9
O=[N+]([O-])CC(c1ccccc1)c1c[nH]c2ccccc12 (centres undefined),0,0,0,46*
CCOc1cc([N+](=O)[O-])cc(/C=N/NC(=O)COc2cccc(C)c2C)c1O,0,66*,0,-3
O=c1c(O)cc([C@H]2Oc3cc(O)cc(O)c3C[C@H]2O)cc2c([C@H]3Oc4cc(O)cc(O)c4C[C@@H]3O)cc(O)c(O)c12,0,76*,-1,-6
O=C(NCc1cccnc1)/C(=C/c1ccc(-c2ccc(Cl)cc2)o1)S(=O)(=O)c1ccccc1,0,12,-1,56*
O=C1c2ccccc2C(=O)N1OS(=O)(=O)c1ccccc1,0,-2,0,-6
Cc1cc(NCCc2ccc(O)cc2)nc(Nc2ccc(-n3ccnc3)cc2)n1,0,5,3,42*
COc1ccccc1C1=NOC(C(=O)NCc2cccs2)C1 (centres undefined),0,-4,0,41*
COc1cc(Nc2nc(N3CCC(N4CCOCC4)CC3)nc3c2ncn3-c2ccsc2)cc(OC)c1OC,0,6,1,5
Cc1cnc(Nc2ccc(-n3cnc(N4CCOCC4)n3)cc2)cc1Nc1ccccc1C(N)=O,0,-6,4,82*
O=C(N/N=C/c1ccc(O)cc1O)c1ccc2c(c1)OCCO2,0,18,1,61*
COc1cc(-c2cncc(-c3ccc(N)cc3)n2)cc(OC)c1OC,0,-1,-1,4
CCc1ccc(S(=O)(=O)N(C(C)=O)c2ccc3oc(C)c(C(=O)OC)c3c2)cc1,0,1,1,49*
O=C(/C=C/c1ccc(Cl)cc1)NCC1CCC2(CCN(Cc3ccccn3)CC2)O1 (centres undefined),0,-13,-1,-4
SMILES,FBW7 act,MITF inh,GPR151 activ,TEAD-YAP inh
CC(=O)c1cc2c(cc1NS(=O)(=O)c1ccccc1)OCO2,0,5,-1,-3
Oc1ccc(-c2cnn3c(N4CCOCC4)ccnc23)cc1,0,0,-1,98*
CN(C)c1ccc(/C=C/CN2CCN(Cc3ccc4c(c3)OCO4)CC2)cc1,-1,68*,0,-7
COc1cccc(/C=N/NC(=O)c2cc(C34CC5CC(CC(C5)C3)C4)[nH]n2)c1O,0,12,0,40*
CC1Cc2ccccc2N1S(=O)(=O)c1ccc2[nH]c(=O)[nH]c2c1 (centres undefined),0,10,1,37*
O=C(CSc1nnc2ccc(-c3ccccc3)nn12)Nc1ccc2c(c1)OCCO2,0,-15,1,5
COC(=O)c1ccc(-c2nc(-c3cc(Cl)ccc3OC)no2)cc1,0,14,-2,8
COc1ccc(Cl)cc1NC(=O)c1nnn(CC(=O)Nc2cccc(C)c2)c1N,0,13,1,5
S=C(NCc1ccc(Cl)cc1)Nc1ccncc1,0,9,1,44*
C#CCOc1ccc(/C=C2\C(=O)ON=C2C)cc1OC,0,68*,2,-10
Cn1nnnc1SCc1nnc(-c2ccccc2)o1,0,-3,1,-25
COc1cccc(/C=N/Nc2cccc3cccnc23)c1,0,15,-4,44*
Cc1cnc(CN(C)C(=O)CCc2nnc(CCC3CCCCC3)o2)[nH]1,0,-7,-1,-13
CCOc1ccc(C(=O)NC(=S)Nc2ccc([N+](=O)[O-])cc2)cc1,1,-4,0,21
COc1ccc(C(=O)COC(=O)C(Cc2ccccc2)N2C(=O)C3C4C=CC(C5CC45)C3C2=O)cc1 (centres undefined),0,2,0,0
CC1=C(C(=O)Nc2ccc(Cl)cc2)C(c2ccncc2)C(C#N)=C(SCC(=O)Nc2ccc(Cl)cc2)N1 (centres undefined),0,14,1,5
CCOC(=O)c1[nH]c(C)c(C(=O)c2ccccc2Cl)c1C,0,9,1,22
COc1ccccc1NC(=O)CSc1nnc(-c2ccccn2)n1-c1ccccc1OC,0,15,2,42*
O=C(c1cnsn1)N1CCCC(CNS(=O)(=O)Cc2ccccc2)C1 (centres undefined),0,2,1,3
CC(=O)CCc1ccc(OCCN2CCN(C)CC2)cc1,0,1,0,-8
N=c1c2c(-c3ccccc3)c(-c3ccccc3)n(Cc3ccco3)c2ncn1CCO,0,15,-2,68*
CCCn1c(=O)c2c(nc3n(-c4ccc(F)cc4)c(C)cn23)n(C)c1=O,1,21,0,2
Cc1ccc(-c2nc(CS(=O)(=O)CC(=O)NCc3ccccc3)c(C)o2)cc1,1,8,-1,-3
COc1ccc(Cl)cc1NCc1c(CO)cnc(C)c1O,0,2,-1,-5
CCOc1ccccc1N1CCN(Cc2cccc(OC)c2OC)CC1,0,23,1,8
SMILES,FBW7 act,MITF inh,GPR151 activ,TEAD-YAP inh
Fc1cc(-c2ccnc(Nc3ccc(-n4cnc(C(F)(F)F)n4)cc3)n2)cc(N2CCNCC2)c1,1,9,1,39*
Cc1cc(/C=C2/C(=N)N3C=CSC3=NC2=O)c(C)n1-c1ccc(Cl)cc1,0,-4,5,-5
O=C(NCCO)c1cccc(-c2cnc3c(Nc4cccc(C(F)(F)F)c4)nccn23)c1,0,-10,-1,-5
COc1cccc(/C=N/NC(=O)c2cccc(Cn3nc(C)cc3C)c2)c1O,0,57*,-1,7
O=C(Nc1ccc(C(=O)N2CCCC2)cc1)c1ccc(Br)o1,0,-5,-9,-23
CC1(Cc2ccc3c(c2)OCO3)C(=O)Nc2ccc(-c3cccnc3)cc21 (centres undefined),0,11,1,42*
O=c1c(Cl)c(Cl)cnn1Cc1ccccc1Cl,1,13,1,33*
CCCNC(=O)C(=O)NCc1cccc(C)c1,0,12,0,-2
COc1cc(NC(=O)CCCc2nnc3n(C)c(=O)c4sccc4n23)cc(OC)c1,0,-4,-1,-8
